Read-out in assay [1]: Human Leukocyte Antigen - DR isotype (HLADR), HLA-DRA (gene 3122)
Briefly: BSK_BE3C_HLADR: BioMAP Diversity Plus: BE3C Assay for Human Leukocyte Antigen - DR isotype (HLADR) Biomarker Activity (AID 2283032). The note with it: primary human bronchial epithelial cells; actives raise or lower the signal. Put shortly: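 Cell-surface HLA-DR ELISA readout at 24 h after dosing in the BE3C primary human lung bronchial epithelial system; gain or loss of signal against DMSO, with parallel sulforhodamine B staining of total protein for overt cytotoxicity.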

Read-out in assay [2]: Vascular cell adhesion molecule 1 (VCAM1), VCAM1 (gene 7412)
Briefly: BSK_4H_VCAM1: BioMAP Diversity Plus: 4H Assay for Vascular cell adhesion molecule 1 (VCAM1) Biomarker Activity (AID 2283033).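 For outcome: cell-surface VCAM-1 protein measured by ELISA.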 The note with it: primary human endothelial cells (HUVEC); actives raise or lower the signal. In a few lines:
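VCAM-1 ELISA read 24 h after chemical dosing of HUVEC in the BioMAP 4H system, with gain or loss of signal fitted relative to DMSO. Parallel SRB staining (560 nm) checked overt cytotoxicity.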

Read-out in assay [3]: Interferon-gamma inducible Protein 10 (IP10), CXCL10 (gene 3627)
Briefly: BSK_BE3C_IP10: BioMAP Diversity Plus: BE3C Assay for Interferon-gamma inducible Protein 10 (IP10) Biomarker Activity (AID 2283034). The following applies: primary human bronchial epithelial cells; actives raise or lower the signal. In a few lines:
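IP-10 quantified by ELISA in human primary bronchial epithelial cell cultures at 24 hours post-dosing. Gain or loss of signal fitted relative to DMSO; parallel SRB staining assessed overt cytotoxicity.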

Read-out in assay [4]: Monokine induced gamma interferon (MIG), CXCL9 (gene 4283)
Briefly: BSK_BE3C_MIG: BioMAP Diversity Plus: BE3C Assay for Monokine induced gamma interferon (MIG) Biomarker Activity (AID 2283035). The following applies: primary human bronchial epithelial cells; actives raise or lower the signal. Put shortly: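 hu bronchial epithelial 1° cells, 24 h cpd; MIG by ELISA; bidirectional fit, DMSO = baseline.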

Read-out in assay [5]: Transforming growth factor beta 1 (TGFb1), TGFB1 (gene 7040)
Briefly: BSK_BE3C_TGFb1: BioMAP Diversity Plus: BE3C Assay for Transforming growth factor beta 1 (TGFb1) Biomarker Activity (AID 2283036;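 for outcome: TGF-b1 protein level measured by ELISA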). The following applies: primary human bronchial epithelial cells; actives raise or lower the signal. In a few lines:
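ELISA readout of TGF-b1 from human lung bronchial epithelial primary cells, taken 24 h post-treatment. Gain or loss of signal fitted relative to DMSO baseline, with parallel SRB staining for overt cytotoxicity.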

Read-out in assay [6]: Plasminogen activator inhibitor-1 (PAI1), SERPINE1 (gene 5054)
Briefly: BSK_BE3C_PAI1: BioMAP Diversity Plus: BE3C Assay for Plasminogen activator inhibitor-1 (PAI1) Biomarker Activity (AID 2283037). The note with it: primary human bronchial epithelial cells; actives raise or lower the signal. Put shortly: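 PAI-1 was measured by ELISA in human primary bronchial epithelial cultures 24 h after chemical dosing, with cytotoxicity checked by SRB total-protein staining in parallel cultures. Activity was fitted in both directions relative to DMSO.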

Read-out in assay [7]: urokinase plasminogen activator (uPA), PLAU (gene 5328)
Briefly: BSK_BE3C_uPA: BioMAP Diversity Plus: BE3C Assay for urokinase plasminogen activator (uPA) Biomarker Activity (AID 2283038).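 Note: uPA protein level quantified by ELISA in cell cultures; uPA read one day after compound addition.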 The following applies: primary human bronchial epithelial cells; actives raise or lower the signal. Put shortly: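 Bronchial epithelial cells (human, primary); chemical 24 h; uPA by ELISA; bidirectional fit vs DMSO. SRB (0.1%, after 10% TCA fixation, 560 nm) in parallel cultures for cytotoxicity.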

Read-out in assay [8]: Urokinase-type plasminogen activator receptor (uPAR), PLAUR (gene 5329)
Briefly: BSK_BE3C_uPAR: BioMAP Diversity Plus: BE3C Assay for Urokinase-type plasminogen activator receptor (uPAR) Biomarker Activity (AID 2283039).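 For outcome: cells exposed to compound for one day before measurement.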 The following applies: primary human bronchial epithelial cells; actives raise or lower the signal. In a few lines: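 uPAR levels were measured by ELISA after 24 h compound treatment of primary human bronchial epithelial cells, fitted in both directions relative to DMSO. Parallel SRB staining served as the cytotoxicity read-out.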

Read-out in assay [9]: Interleukin-6 (IL6), IL6 (gene 3569)
Briefly: BSK_CASM3C_IL6: BioMAP Diversity Plus: CASM3C Assay for Interleukin-6 (IL6) Biomarker Activity for (AID 2283040). The following applies: primary human coronary artery smooth muscle cells; actives raise or lower the signal.

Read-out in assay [10]: Tissue plasminogen activator (tPA), PLAT (gene 5327)
Briefly: BSK_BE3C_tPA: BioMAP Diversity Plus: BE3C Assay for Tissue plasminogen activator (tPA) Biomarker Activity (AID 2283041).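 For outcome: tPA level quantified by ELISA one day after compound addition.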 The note with it: primary human bronchial epithelial cells; actives raise or lower the signal. In a few lines:
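tPA measured by ELISA 24 h after dosing human primary bronchial epithelial cells (BE3C system). Changes in either direction were fitted against DMSO. Parallel cultures were stained with SRB to flag overt cytotoxicity.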

Results on 20 compounds are retold here after PubChem BioAssay (EPA / NIEHS).

Active and inactive are the calls of the source. Rule for the calls: active = hit-call score of the fitted dose curve at least 0.9, where 1 is the maximum; inactive = score below 0.9.

One may read the AC50 as the concentration at which the activity in the assay is half-maximal.

`CCN(Cc1cccc(S(=O)(=O)O)c1)c1ccc(C(=C2C=CC(=[N+](CC)Cc3cccc(S(=O)(=O)O)c3)C=C2)c2ccccc2S(=O)(=O)[O-])cc1`: the result in [1], in [2], in assay [3], in assay [4], in [5] and in assay [6] was inactive. Further, the result in [7], in assay [8], in assay [9] and in assay [10] was inactive.
As to `O=c1ccc2ccccc2o1`, the outcome in [1], in assay [2], in assay [3], in assay [4], in assay [5] and in [6] was inactive. Further, the result in assay [7], in assay [8], in assay [9] and in assay [10] was inactive.
Take `Cc1ncc(CO)c(CO)c1O`: the result in [1], in [2], in assay [3], in assay [4], in assay [5] and in assay [6] was inactive. In addition, the outcome in assay [8], in assay [9] and in assay [10] was inactive.
On to `CC(C)(O)c1ccc(CNC(=O)c2cccnc2Oc2ccc3nonc3c2)cc1`, for which the outcome in assay [1], in assay [2], in [3], in [4], in assay [5] and in assay [6] was inactive. For the same compound, the outcome in assay [8] and in assay [10] was inactive. Besides, the AC50 in assay [9] is 20 µM (active).
As for `CC/C(=C(/CC)c1ccc(O)cc1)c1ccc(O)cc1`, the AC50 in assay [1] is 23.4 µM (active); in [2], 28.9 µM (active); in [3], 17.1 µM (active); in [4] it was 33 µM (active); in [5], 6.47 µM (active); in assay [6], 20 µM (active). The AC50 was 31.3 µM (active) in assay [8] and 14.3 µM (active) in [10]. The outcome in assay [9] was inactive.
Regarding `CCN(CC)C(=O)c1cc(S(=O)(=O)Cc2ccccc2)c(N2CCC(c3ccccc3)CC2)cc1N(CC)CCN(C)C`, the concentration at half-maximal activity (AC50) in [1] was 8.48 µM (active); in [2] it was 18.3 µM (active); in assay [3], 10.9 µM (active); in assay [4], 12.6 µM (active); in assay [5], 9.99 µM (active); in assay [6], 7.91 µM (active). Moreover, the AC50 in [8] was 10.4 µM (active); in assay [9] it was 0.7 µM (active); in [10], 6.65 µM (active).
With `NCc1cccc(C2CCN(C(=O)c3ccc(C#Cc4ccccc4F)o3)CC2)c1`, the AC50 in assay [1] was 6.79 µM (active); in [2] it was 26.2 µM (active); in assay [3] it was 12.4 µM (active); in assay [4], 13.7 µM (active); in assay [5], 13.1 µM (active); in assay [6] it was 13.8 µM (active). The values for the AC50 in assay [8], in assay [9] and in assay [10] were 11.8 µM (active), 33.9 µM (active) and 7.07 µM (active), respectively.
For the compound `O=C(O)c1ccccc1-n1cc(C(=O)O)c(=O)c2cc(Nc3c(F)cc(F)cc3Cl)c(Cl)cc21`, the result in assay [1], in assay [2], in assay [3], in [4], in assay [5] and in assay [6] was inactive. For the same compound, the result in assay [8], in assay [9] and in assay [10] was inactive.
Take `O=C1CCC(C2CCCCC2)CC1`: the AC50 in assay [1] was 25.9 µM (active); in assay [3], 29.6 µM (active). Moreover, the outcome in assay [2], in [4], in assay [5], in [6], in assay [8] and in [9] was inactive. Further, the outcome in assay [10] was inactive.
On to `CCN(Cc1cccnc1)C(=O)c1cccc(Cl)c1[C@]1(C)C(=O)N(Cc2ccc(OC)cc2OC)c2ccc(Cl)cc21`, for which the outcome in assay [1], in [2], in [4], in assay [5] and in [10] was inactive. For the same compound, the half-maximal activity concentration (AC50) in assay [3] was 12.1 µM (active); in assay [6], 3.79 µM (active); in assay [8], 6.94 µM (active); in [9], 12.3 µM (active).
Consider `CCCOC(=O)c1cc(O)c(O)c(O)c1`, for which the outcome in assay [1], in assay [3], in assay [4], in assay [5], in assay [6] and in assay [8] was inactive. Also, the result in assay [9] and in [10] was inactive. In addition, the concentration at half-maximal activity (AC50) in assay [2] was 2.01 µM (active).
`O=c1c(-c2ccc(O)cc2)coc2cc(O)cc(O)c12`: the result in [1], in assay [3], in assay [4], in [5], in [6] and in assay [8] was inactive. Moreover, the values for the AC50 in assay [2], in assay [9] and in [10] were 20 µM (active), 11.1 µM (active) and 9.33 µM (active), respectively.
With `c1ccc2ccccc2c1`, the result in assay [1], in assay [2], in assay [3], in [4], in assay [5] and in [6] was inactive. For the same compound, the result in assay [8], in assay [9] and in assay [10] was inactive.
As for `CCO[Si](CCCNC(N)=O)(OCC)OCC`, the result in [1], in assay [2], in assay [3], in [4], in assay [5] and in [6] was inactive. In addition, the outcome in assay [8], in assay [9] and in assay [10] was inactive.
`CCCCCCCCCC(=O)O`: the result in [1], in [2], in assay [3], in [4], in assay [5] and in assay [6] was inactive. Besides, the outcome in assay [8], in [9] and in [10] was inactive.
Turning to `CC(O)CC(C)(C)O` (configuration not stated), the outcome in assay [1], in assay [2], in assay [3], in assay [4], in [5] and in [6] was inactive. For the same compound, the outcome in [8], in [9] and in [10] was inactive.
With `Cc1cc(F)ccc1-c1cc(N2CC[C@@H](O)[C@H]2CO)ncc1N(C)C(=O)C(C)(C)c1cc(C(F)(F)F)cc(C(F)(F)F)c1`, the AC50 in assay [1] is 12.8 µM (active); in [2], 11.2 µM (active); in assay [3], 13.3 µM (active); in assay [4], 13.9 µM (active); in assay [5] it was 11.5 µM (active); in assay [6], 13 µM (active). In addition, the results for the AC50 in assay [8], in assay [9] and in assay [10] were 14 µM (active), 16.3 µM (active) and 9.81 µM (active), respectively.
Take `C[C@]12CC[C@@H]3c4ccc(O)cc4CC[C@H]3[C@@H]1CC[C@H]2O`: the result in assay [1], in assay [2], in assay [3], in [4], in [5] and in assay [6] was inactive. Besides, the result in assay [8], in [9] and in [10] was inactive.
`Oc1ccccc1`: the outcome in assay [1], in assay [2], in [3], in assay [4], in assay [5] and in assay [6] was inactive. For the same compound, the result in assay [8], in [9] and in [10] was inactive.
For the compound `CC(=O)N1CCN(c2ccc(OC[C@H]3CO[C@](Cn4ccnc4)(c4ccc(Cl)cc4Cl)O3)cc2)CC1`, the half-maximal activity concentration (AC50) is 33.3 µM (active) in assay [1], 33.6 µM (active) in [2] and 29.4 µM (active) in [3]. In addition, the outcome in [4], in assay [5], in [6], in assay [8], in assay [9] and in assay [10] was inactive.
